Experimental findings from ChEMBL document CHEMBL3988442, “University of Dundee, Small-Polar-MMV Screening Library” (2021) are described below.

The structures appear in SMILES notation. Out of some 38,000 compounds screened, about 1,200 (3.2%) showed an effect of 50% or more. The median lay at about -58%. The sample holds strong results, similar compounds and a random draw of the others, so the mix is not that of the screen.

The test deals with Plasmodium falciparum. In words: Calibr Malaria Delayed Death Assay SOP. The following applies: concentration 4.99e-06 (unit not given; other assays of the set use mol/L). The test is classed as functional, organism-based. Further details: scale not given: in the data most compounds retested in dose-response had high values.
Take `Cc1nc(CCNC(=O)C2CC(=O)N(C(C)C)C2)cs1` (stereo not drawn): the “Percent Effect” value is listed as -69.29%.

Turning to `CC(C)c1nn(C)c(N(C)C)c1CNCC(O)c1cccc(F)c1` (stereo not drawn), the “Percent Effect” value is on record as 28.02%.

Turning to `O=C(O)C(F)(F)F.c1ccc2c(c1)N(CC1CCOC1)CC21CCN(c2cnccn2)CC1` (stereo not drawn), the “Percent Effect” value came to 68.42%.

For `CC/N=c1\nc(NCC)nc2n1C(O)(Nc1cc(Cl)ccc1Cl)CS2` (stereo not drawn), the “Percent Effect” value is -3.589%.

Consider `COc1ccc(OC)c(-n2cnnc2CCN)c1`, for which the “Percent Effect” value was -39.19%.

For the molecule `COc1ccc2nnc(C(=O)NCC3CCCC3)nc2c1`, the “Percent Effect” value is given as -78.39%.

In the case of `c1ccc(-c2nc3c(c(NCCn4ccnn4)n2)CCNCC3)nc1`, the “Percent Effect” value is 6.036%.

Take `COc1ccccc1CC(C)CC(=O)O` (stereo not drawn): the “Percent Effect” value is listed as -155.2%.

Regarding `CCn1nc(CC(C)C)cc1C(=O)NCCCN1CCOCC1`, the “Percent Effect” value is -66.39%.

Regarding `COc1c(CNCc2ccccc2Cn2cccn2)c(C)nn1C`, the “Percent Effect” value is given as 54.96%.

As to `CC(C)C(C(=O)N1CCCN(c2cccnn2)CC1)n1cncn1` (stereo not drawn), the “Percent Effect” value is on record as -14.43%.

For the molecule `COc1ccc(-c2nnsc2C(=O)N2CCOCC2)cc1`, the “Percent Effect” value is reported as -93.54%.

Turning to `Cn1nc(C(=O)N2CCCC2)c(F)c1NC(=O)Cc1ccccc1`, the “Percent Effect” value is recorded as -43.72%.

In the case of `COc1ccccc1CCNC(=O)NCC(=O)Nc1cccnc1`, the “Percent Effect” value was -188.8%.

For `CCCn1c(C)c(CC(=O)NCC(N)=O)c2c1CC(C)(C)CC2=O`, the “Percent Effect” value is recorded as -28.28%.

On to `CC[C@@H]1N(Cc2nccs2)CCC[C@]12CCC(=O)N2CCOC.O=C(O)C(F)(F)F`, for which the “Percent Effect” value was -51.09%.

In the case of `Cl.NCC1(c2cccc(Br)c2)CCOCC1`, the “Percent Effect” value is listed as 78.65%.

With `CN(Cc1cccnc1)c1nccc(N2CCN[C@H]3CS(=O)(=O)C[C@H]32)n1`, the “Percent Effect” value is on record as -59%.

As for `CC(C)Nc1cc(N2CCC(n3cc(CCO)nn3)CC2)ncn1`, the “Percent Effect” value is on record as -78.28%.

For the molecule `CN(Cc1nccs1)C1CCN(c2ncccn2)CC1`, the “Percent Effect” value is -79.31%.

In the case of `COc1cccc(CN2CCCCCC2c2cccs2)c1O` (stereo not drawn), the “Percent Effect” value is recorded as 1.572%.

Take `O=C(Cc1ccsc1)N1Cc2nc(CN3CCCCC3)oc2C1.O=C(O)C(F)(F)F`: the “Percent Effect” value is reported as -52.68%.

On to `Cc1cc2n(n1)CC(CNC1CCN(Cc3ccncc3)CC1)CN2` (stereo not drawn), for which the “Percent Effect” value is on record as -3.89%.

As for `COc1cc(C)sc1C(=O)NCCC(=O)N(C)Cc1ccccc1`, the “Percent Effect” value is 58.21%.

Regarding `Cc1cccc(N2CCOCC3(C2)CN(c2ccccc2)C(=O)CO3)n1.O=C(O)C(F)(F)F` (stereo not drawn), the “Percent Effect” value is recorded as -64.15%.

As for `COc1ccc(-c2cc(CN)ccc2F)c(OC)c1OC`, the “Percent Effect” value is listed as 12.18%.

On to `Cc1nccc(CNC(=O)N(CCCO)C2CCc3ccccc32)n1` (stereo not drawn), for which the “Percent Effect” value is listed as -86.6%.

Take `COCCN1CCC(c2nc3ccc(NC(C)C)cn3n2)CC1.O=C(O)C(F)(F)F`: the “Percent Effect” value is -58.6%.

As for `Cc1cc2n(n1)CC(CNC1CCN(C3CC3)CC1)CN2` (stereo not drawn), the “Percent Effect” value is recorded as -73.71%.

Turning to `OC(CNc1nc(C2CCCC2)nc2c1CCNCC2)C(F)(F)F` (stereo not drawn), the “Percent Effect” value is 63.72%.

With `CN(Cc1ncc[nH]1)c1nc(-c2ccccn2)nc2c1CCNCC2`, the “Percent Effect” value was 54.09%.

Regarding `O=C(NCCn1cccc1)C(c1ccccc1)N1CCCC1` (stereo not drawn), the “Percent Effect” value is on record as 54.29%.

For the molecule `CN(Cc1ccccc1-n1cccn1)c1nc(N)nc2c1CCNCC2`, the “Percent Effect” value came to -16.16%.
